Pf Dd2 growth – P. falciparum Dd2 growth inhibitors, primary screen, SYBR Green fluorescence, single dose replicates. 72 h; hits give low values. activity change, % at 10 µM. 2.3% of 94,000 active; in the data active means activity change below about -80%; inconclusive means no clear call, values can overlap the other calls
T cruzi growth-1 – T. cruzi intracellular proliferation inhibitors, primary screen, cell-based, beta-gal Tulahuen parasites, NIH3T3 host, luminescence; T. cruzi beta-gal in NIH3T3, GalScreen luminescence, 90 h; inhibition, % at 8.34 µM; 5.9% of 77,000 active; AID 624255, 2012;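 active means mean inhibition above about 93%, with at least 55% of replicates each passing it, limit read from the data, passing the limit was not always enough; inconclusive means only one of those two conditions holds; inactive means neither condition holds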
C diff HTS – C. difficile growth inhibitors, primary screen, HTS | Clostridium difficile clinical isolate growth, OD600, 24 h; hits give low values | growth activity, negative = inhibition, % at 16 µg/mL (by protocol) | 0.25% of 86,000 active | AID 1259249, 2017;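 active means mean growth activity at or below -80% and every replicate also at or below -80%; inconclusive means mean at or below -80% but some replicate above -80%; inactive means mean growth activity above -80%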;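 further: 0% = DMSO wells and -100% = levofloxacin 16 µg/mL wells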
T cruzi growth-2 – T. cruzi intracellular proliferation inhibitors, confirmation, cell-based, NIH3T3 host, beta-gal parasite, luminescence, cherry-pick | shares compounds with T cruzi growth-1 | T. cruzi beta-gal in NIH3T3, GalScreen luminescence, 90 h | inhibition, % at 8.35 µM | 72% of 5,600 active | AID 651739, 2012;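 active means mean replicate inhibition above about 95% and at least 55% of replicates individually reaching it, limit read from the data; inconclusive means only one of the two criteria is met; inactive means neither criterion is met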
T cruzi growth-3 – inhibitors of intracellular T. cruzi replication, confirmation, NIH3T3 host cells, beta-gal parasites, cherry-pick, set 2 | inhibition, % at 2.09 µM | T. cruzi beta-gal in NIH3T3, GalScreen luminescence, 90 h | AID 651740, 2012 | shares compounds with T cruzi growth-1 | 21% of 5,600 active;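 active means mean inhibition above about 95%, with at least 55% of replicates also reaching it, limit read from the data; inconclusive means meets just one of the two conditions; inactive means meets neither condition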;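 further: plate controls were neutral control median for no effect and positive control median for full effect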
NIH3T3 tox – cytotoxicity in mouse NIH/3T3 fibroblasts, confirmation, cytotoxicity control for T. cruzi proliferation inhibitor project, cell-based, cherry-pick, single point; shares compounds with T cruzi growth-1; NIH/3T3 viability, CellTiter-Glo ATP luminescence, 90 h; cytotoxicity (signal decrease), % at 8.35 µM; 14% of 5,600 active;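 active means mean signal decrease across replicates above about 35% based on untreated-well scatter, with enough replicates individually passing, limit read from the data; inconclusive means no rule stated though some were filed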;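 further: 0% = median of neutral control wells and 100% = median of positive control wells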
NIH3T3 tox 2 – NIH/3T3 fibroblast cytotoxicity, confirmation, cytotoxicity control, cell-based, cherry-pick, single point, set 2. shares compounds with T cruzi growth-1. NIH/3T3 viability, CellTiter-Glo ATP luminescence, 90 h. inhibition, % at 24.9 µM. 56% of 5,600 active. AID 651744, 2012;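 active means mean loss of cell viability signal at or above a set limit, and enough replicates individually reaching it; inconclusive means meets only the mean limit or only the replicate share; inactive means meets neither condition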;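 further: 0% = median of neutral control wells and 100% = median of positive control wells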
* = called active by the depositor; ? = inconclusive; / = no result given. In the library only some 6.8% were active in any assay of this set; here they are far more common.

SMILES	Pf Dd2 growth	T cruzi growth-1	C diff HTS	T cruzi growth-2	T cruzi growth-3	NIH3T3 tox	NIH3T3 tox 2
C[C@H]1CN([C@@H](C)CO)C(=O)c2c(c3ccccc3n2C)-c2ccccc2CO[C@@H]1CN(C)Cc1cccc2c1OCCCO2	-79.7	/	8.4	/	/	/	/
Cc1ccc(S(=O)(=O)N(C)C[C@H]2OCCCC[C@@H](C)Oc3ccc(NS(=O)(=O)c4ccc(Cl)cc4)cc3C(=O)N([C@@H](C)CO)C[C@@H]2C)cc1	-41.2	99.4*	8.2	98.2*	119.2*	-20.4	-1.7
C[C@@H]1CN([C@H](C)CO)C(=O)c2cc(C3=CCCC3)cnc2O[C@@H]1CN(C)C(=O)Cc1ccncc1	-31.3	95.8*	-2.4	25.0	-13.1	-9.4	28.3*
O=C(NCc1ccc(F)cc1)[C@H]1[C@H](CO)[C@H]2Cn3c(cccc3=O)[C@H]2N1C(=O)C1CC1	-1.3	-2.7	-4.9	/	/	/	/
O=C(C[C@@H]1C[C@@H]2c3cc(NS(=O)(=O)c4ccccc4)ccc3O[C@@H]2[C@@H](CO)O1)NCC1CC1	9.3	-59.5	-2.7	/	/	/	/
CO[C@@H](CN(C)S(=O)(=O)c1ccc(Cl)cc1)[C@@H](C)CN(C(=O)Nc1ccccc1F)[C@@H](C)CO	-31.9	-14.8	/	/	/	/	/
O=C(C[C@@H]1CC[C@@H]2[C@H](COC[C@H](O)CN2C(=O)c2ccncc2)O1)NC1Cc2ccccc2C1	0.1	7.4	4.5	/	/	/	/
CCCNC(=O)C[C@H]1CC[C@H]2[C@@H](COC[C@H](O)CN2C(=O)Nc2ccccc2OC)O1	-22.0	117.4*	/	97.4*	-0.1	-7.9	-10.1
Cc1cccc(S(=O)(=O)N2CC[C@@H]3[C@@H](CO)Nc4ccc(-c5ccccc5F)cc4[C@@H]32)c1	17.4	1.4	1.0	/	/	/	/
C[C@H](CO)N1C[C@H](C)[C@@H](CN(C)C(=O)c2ccccc2)OCCCC[C@H](C)Oc2ccc(NC(=O)c3ccncc3)cc2C1=O	-0.8	11.2	-3.5	/	/	/	/
O=C(C[C@H]1C[C@@H]2c3cc(NC(=O)C4CCOCC4)ccc3O[C@@H]2[C@@H](CO)O1)NCc1ccncc1	6.0	-0.8	-7.3	/	/	/	/
CN1CCN(C(=O)C[C@@H]2C[C@H]3c4cc(NC(=O)CC5CC5)ccc4O[C@H]3[C@@H](CO)O2)CC1	10.0	-0.6	2.2	/	/	/	/
Cc1noc(C)c1NC(=O)Nc1ccc2c(c1)C(=O)N([C@@H](C)CO)C[C@@H](C)[C@@H](CN(C)Cc1ccc(Oc3ccccc3)cc1)O2	13.0	35.5	-8.5	/	/	/	/
CO[C@H]1CN(C)C(=O)c2cc(NC(=O)c3nc4ccccc4s3)ccc2OC[C@H](C)NC[C@H]1C	-54.0	-52.3	/	/	/	/	/
COc1ccc(S(=O)(=O)Nc2ccc3c(c2)C(=O)N([C@H](C)CO)C[C@@H](C)[C@H](CN(C)Cc2ccc(Cl)c(Cl)c2)O3)cc1	0.6	119.6*	8.3	102.2*	21.9	9.2	104.2*
CCC(=O)N(C)C[C@H]1Oc2cc(C#CCC3CCCC3)ccc2S(=O)(=O)N([C@@H](C)CO)C[C@@H]1C	-76.7	127.8*	6.8	105.6*	93.9	43.2*	104.7*
Cc1ccccc1-c1ccc2c(c1)O[C@H](CN(C)C(=O)Nc1ccc(C(F)(F)F)cc1)[C@@H](C)CN([C@H](C)CO)S2(=O)=O	-45.2	95.8	12.9	/	/	/	/
C[C@H](CO)N1C[C@H](C)[C@@H](CN(C)C(=O)NC2CCCCC2)OCCCC[C@H](C)Oc2ccc(NC(=O)Nc3ccc(F)cc3)cc2C1=O	3.3	105.2*	-0.7	102.5*	26.8	11.7	24.0
O=S(=O)(c1ccccc1)N1CC[C@@H]2[C@H](CO)Nc3ccc(-c4ccccc4F)cc3[C@@H]21	27.5	109.2*	65.6	90.5	97.4*	22.9	51.7*
COc1ccccc1NC(=O)N1CC[C@@H]2[C@H]1c1cc(C#Cc3cccc(F)c3)ccc1N(C)[C@@H]2CO	-44.4	38.5	-9.8	/	/	/	/
COc1ccc(S(=O)(=O)N(C)C[C@H]2OCCCC[C@H](C)Oc3ccc(NS(=O)(=O)c4ccc(C)cc4)cc3C(=O)N([C@@H](C)CO)C[C@@H]2C)cc1	-68.3	?	2.5	100.7*	77.7	6.6	-1.8

Compound activity as filed in PubChem BioAssay.
